Active and inactive are the calls of the source. The calls were made as follows: active = hit-call score of the fitted dose curve at least 0.9, where 1 is the maximum; inactive = score below 0.9.

Experiment [1] deals with Transcription factor E2F1 (Homo sapiens) (UniProt Q01094). Description: ATG_E2F_CIS: Attagene CIS-FACTORIAL HepG2 Assay for human E2F Transcription Factor 1 (AID 2282935). The settings on record: HepG2 Attagene cis-reporter, E2F reporter RNA transcripts; actives raise or lower the signal. Summed up:
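In this cis-factorial format, endogenous factor activity drives transfected reporters in HepG2; transcripts collected at 24 h are quantified by fluorescence after RT-PCR and capillary separation.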

A short description of experiment [2]: ATG_E_Box_CIS: Attagene CIS-FACTORIAL HepG2 Assay for human Enhancer Box (E-box) (AID 2282936). Particulars: HepG2 E-box cis-reporter transcription, actives raise or lower the signal. Summed up:
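Measured 24 h post-dosing in HepG2 cells transfected with multiple cis-regulated reporter units, signal being reporter mRNA induction detected by fluorescent RT-PCR with capillary electrophoresis; gain or loss fitted against DMSO.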

Experiment [3] is described as follows: ATG_M_61_CIS: Attagene CIS-FACTORIAL HepG2 Assay for M61 Transcription Factor (Internal Marker) (AID 2282937). The settings on record: HepG2 Attagene CIS-FACTORIAL M61 internal marker reporter; actives raise or lower the signal. Summed up:
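HepG2 cells transiently transfected with cis-element-driven multiple reporter transcription units, dosed for 24 h. Reporter mRNA measured by RT-PCR, 6-FAM primer-extension labelling, HpaI digestion and capillary electrophoresis; bidirectional fit versus DMSO baseline.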

The nature of experiment [4]: ATG_EGR_CIS: Attagene CIS-FACTORIAL HepG2 Assay for human Early Growth Response 1 (EGR1) (AID 2282938). Particulars: HepG2 Attagene CIS-FACTORIAL EGR reporter mRNA; actives raise or lower the signal. The essentials: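 HepG2 cells transiently transfected with cis-promoter-driven multiplexed reporter transcription units; reporter mRNA measured 24 h after compound dosing by RT-PCR, 6-FAM primer extension, HpaI digestion and capillary electrophoresis. Bidirectional fit versus DMSO baseline.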

The nature of experiment [5]: ATG_M_19_CIS: Attagene CIS-FACTORIAL HepG2 Assay for M19 Transcription Factor (Internal Marker) (AID 2282939). Particulars: HepG2 Attagene CIS-FACTORIAL M19 internal marker reporter; actives raise or lower the signal. The essentials:
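Following a 24 h exposure, RNA from transfected HepG2 cells was reverse-transcribed, PCR-amplified with reporter-specific primers, end-labelled with 6-FAM and HpaI-digested before capillary separation. Values represent gain or loss versus DMSO.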

The nature of experiment [6]: ATG_ERE_CIS: Attagene CIS-FACTORIAL HepG2 Assay for Estrogen Response Element (ERE) (AID 2282940). Particulars: HepG2 ERE cis-reporter, Attagene RNA transcript; actives raise or lower the signal. Summed up: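 HepG2, transient cis-reporter units, 24 h exposure. RNA isolated, oligo(dT) RT, reporter-specific PCR, FAM extension, HpaI cut, CE detection. Gain/loss-of-signal vs DMSO.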

Experiment [7] in a line: ATG_Ets_CIS: Attagene CIS-FACTORIAL HepG2 Assay for human Erythroblast Transformation Specific (ETS) (AID 2282941). The settings on record: HepG2 ETS cis-reporter transcription, actives raise or lower the signal. Summed up: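 RT-PCR/capillary electrophoresis fluorescence read-out of reporter mRNA; HepG2 transient multi-reporter transfection; 24 h compound exposure; gain or loss of signal fitted bidirectionally relative to DMSO.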

A short description of experiment [8]: ATG_FoxO_CIS: Attagene CIS-FACTORIAL HepG2 Assay for human Forkhead box O (FoxO) (AID 2282943). Particulars: HepG2 Attagene cis-reporter, FoxO element, mRNA; actives raise or lower the signal. The essentials: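 HepG2 cells transiently transfected with cis-promoter-driven multiple reporter transcription units; 24 h after chemical dosing, reporter mRNA quantified by RT-PCR, fluorescent primer extension, HpaI digestion and capillary electrophoresis. Bidirectional fitting versus DMSO baseline.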

The nature of experiment [9]: ATG_GATA_CIS: Attagene CIS-FACTORIAL HepG2 Assay for human GATA Binding Protein (AID 2282944). Particulars: HepG2 GATA cis-element reporter, Attagene multiplex mRNA; actives raise or lower the signal. Summed up:
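DMSO serves as negative control and baseline for bidirectional fitting of reporter mRNA changes. HepG2 cells bearing transiently transfected cis-promoter reporters were exposed 24 h; transcripts detected via RT-PCR and capillary electrophoresis.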

Experiment [10] concerns the target Hepatocyte nuclear factor 3-beta (Homo sapiens) (UniProt Q9Y261). Description: ATG_FoxA2_CIS: Attagene CIS-FACTORIAL HepG2 Assay for human Forkhead box A2 (FOXA2) (AID 2282942). Particulars: HepG2 cis-reporter transcription factor activity, 24 h; actives raise or lower the signal. The essentials:
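HepG2 cells transiently transfected with multiple cis-regulated reporter transcription units, dosed for 24 h. Reporter mRNA measured by RT-PCR, 6-FAM labelling, HpaI digestion and capillary electrophoresis; bidirectional fitting against DMSO baseline.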

Transcription factor E2F1 (Homo sapiens), sequence (Q01094 whole entry, looked up): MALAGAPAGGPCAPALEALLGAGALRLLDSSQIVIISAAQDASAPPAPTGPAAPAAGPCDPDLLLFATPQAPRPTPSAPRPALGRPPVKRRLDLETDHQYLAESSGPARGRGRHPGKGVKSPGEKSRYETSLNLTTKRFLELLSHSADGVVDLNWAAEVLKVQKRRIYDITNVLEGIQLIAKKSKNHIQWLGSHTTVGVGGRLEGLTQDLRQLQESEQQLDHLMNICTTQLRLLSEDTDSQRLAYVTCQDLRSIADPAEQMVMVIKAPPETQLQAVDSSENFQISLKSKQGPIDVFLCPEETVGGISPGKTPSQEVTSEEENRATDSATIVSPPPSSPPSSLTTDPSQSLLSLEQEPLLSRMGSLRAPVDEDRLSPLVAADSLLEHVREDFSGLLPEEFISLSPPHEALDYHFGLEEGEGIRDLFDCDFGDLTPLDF
Hepatocyte nuclear factor 3-beta (Homo sapiens), sequence (Q9Y261 whole entry, looked up): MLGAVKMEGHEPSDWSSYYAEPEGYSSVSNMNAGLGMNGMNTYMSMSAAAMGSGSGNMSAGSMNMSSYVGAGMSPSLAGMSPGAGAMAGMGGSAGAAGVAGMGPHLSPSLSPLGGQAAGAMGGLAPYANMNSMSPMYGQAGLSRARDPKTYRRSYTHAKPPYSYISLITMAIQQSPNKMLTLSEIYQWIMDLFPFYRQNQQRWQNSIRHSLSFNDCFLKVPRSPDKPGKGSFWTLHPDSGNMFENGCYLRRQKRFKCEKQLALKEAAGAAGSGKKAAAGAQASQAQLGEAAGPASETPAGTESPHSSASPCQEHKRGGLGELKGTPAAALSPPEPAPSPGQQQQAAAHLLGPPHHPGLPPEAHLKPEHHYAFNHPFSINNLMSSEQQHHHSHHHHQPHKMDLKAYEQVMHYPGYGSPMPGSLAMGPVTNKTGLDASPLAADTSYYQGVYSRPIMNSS

Turning to `CCCCCC1CCC(=O)O1` (stereo unspecified), the outcome in [1], in experiment [2], in [3], in experiment [4], in experiment [5] and in experiment [6] was inactive. In addition, the call in experiment [7], in [8] and in [9] was inactive.
With `CC1=CCC(C(C)(C)O)CC1` (stereo unspecified), the call in experiment [1], in experiment [2], in experiment [3], in experiment [4], in [5] and in experiment [6] was inactive. Moreover, the outcome in experiment [7], in [10] and in [9] was inactive.
In the case of `CCCO`, the result in [1], in experiment [2], in experiment [3], in [4], in [5] and in experiment [6] was inactive. In experiment [10], the result was inactive.
Turning to `C=COCC1CCC(COC=C)CC1` (stereo unspecified), the call in experiment [1], in [2], in experiment [3], in experiment [4], in [5] and in experiment [6] was inactive. Moreover, the outcome in experiment [7], in experiment [8] and in experiment [9] was inactive.
In the case of `C=CCOCC(O)CO` (stereo unspecified), the half-maximal activity concentration (AC50) in [1] is 149 µM (active); in experiment [9], 164 µM (active). The outcome in experiment [2], in [3], in experiment [4], in experiment [5], in experiment [6] and in [7] was inactive. For the same compound, the outcome in experiment [10] was inactive.
As to `O=C(OCc1ccccc1)c1ccccc1O`, the outcome in experiment [1], in experiment [2], in experiment [3], in experiment [4], in experiment [5] and in experiment [7] was inactive. Further, the outcome in experiment [10] and in experiment [9] was inactive. In experiment [6], the AC50 was 76.3 µM (active).
Take `CC/C=C\CCOC(=O)C(C)C`: the result in [1], in [2], in experiment [3], in [4], in [5] and in [6] was inactive. Further, the outcome in experiment [7], in [8] and in experiment [9] was inactive.
With `CCCC1CCOC(C)S1` (stereo unspecified), the compound was classed as inactive in [1], in experiment [2], in experiment [3], in [4], in [5] and in experiment [6]. For the same compound, the result in experiment [7], in experiment [8] and in [9] was inactive.
Take `Nc1ccc(O)c(N)c1`: the result in experiment [1], in experiment [2], in experiment [3], in experiment [4], in experiment [5] and in experiment [6] was inactive. Besides, the outcome in [10], in [8] and in experiment [9] was inactive.
In the case of `CC(O)COCC(C)O` (stereo unspecified), the call in experiment [1], in experiment [2], in experiment [3], in experiment [4], in experiment [5] and in experiment [6] was inactive. The outcome in [7], in [10] and in experiment [9] was inactive.
Turning to `CN1CCc2cccc3c2[C@H]1Cc1ccc(O)c(O)c1-3`, the compound was classed as inactive in experiment [1], in experiment [3], in experiment [4], in experiment [5], in experiment [10] and in experiment [8]. Moreover, the half-maximal activity concentration (AC50) in [2] is 2.76 µM (active); in experiment [6] it was 0.386 µM (active).
As to `C=CC(=O)OCC(CO)(COC(=O)C=C)COC(=O)C=C`, the half-maximal activity concentration (AC50) was 27 µM (active) in experiment [1], 22.2 µM (active) in experiment [2], 5.52 µM (active) in [4] and 13.4 µM (active) in [8]. For the same compound, the compound was classed as inactive in [3], in experiment [5], in experiment [6], in [7] and in experiment [9].
Take `Brc1cc(Br)cc(Br)c1`: the compound was called inactive in experiment [1], in experiment [2], in experiment [3], in [4], in [5] and in [6]. Further, the outcome in experiment [7], in [8] and in experiment [9] was inactive.
Take `CC(C)Cc1ccccc1`: the outcome in experiment [1], in experiment [2], in [3], in [4], in experiment [5] and in experiment [6] was inactive. Further, the result in experiment [7], in experiment [8] and in experiment [9] was inactive.
As to `CCCOC(=O)CC`, the compound was called inactive in [1], in [2], in experiment [3], in experiment [4], in [5] and in [6]. The result in experiment [7], in [10] and in [9] was inactive.
Consider `C=C/C(C)=C/C/C=C(\C)CCC=C(C)C`, for which the outcome in experiment [1], in [2], in experiment [3], in experiment [4], in [5] and in [7] was inactive. For the same compound, the result in experiment [10], in experiment [8] and in experiment [9] was inactive. In [6], the concentration at half-maximal activity (AC50) was 56.8 µM (active).
In the case of `CCCCCCCCOS(=O)(=O)O`, the call in experiment [1], in [2], in experiment [3], in experiment [4], in experiment [5] and in experiment [7] was inactive. Moreover, the outcome in experiment [10] and in [9] was inactive. The AC50 in experiment [6] is 135 µM (active).

A word on the AC50: it is the concentration giving half of the maximal activity seen.

Values taken from PubChem BioAssay (EPA / NIEHS).
